From the supplement of paper PMC10849652
About 7,900 targets were measured; listed, in parts, are those with a hit and a random draw of the rest. About 0.6% of all pairs of compound and target were hits.

Columns and labels:
Assay in all cases: log2 fold change, soluble protein after heating vs DMSO (PISA); higher = thermal stabilisation; K562 cells, 10 uM, 30 min; active = over 0.2 and 3.5 SD of the protein, either way, in both replicates (recomputed)
[1] = compound: CC1=C(C=C(C=C1)NC(=O)C2=CC(=CC=C2)C(C)(C)C#N)NC3=CC4=C(C=C3)N=CN(C4=O)C
Outline: (§1)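 K562 cells (2×10^6 cells/mL) were treated with 10 μM compound for 30 min, and aliquots were heated for 3 min over 48°C-58°C. Pooled aliquots were extracted in PBS with 0.5% NP-40 at 4°C, and the supernatant after 21,000xg for 90 min was measured by TMTpro 16plex LC-MS/MS with channel sums equalised. Reported thermal stability, relative to control samples and from duplicates, is a log2 fold change.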

[2] = compound: CC1=C(C=C(C=C1)NC(=O)C2=CC(=CC=C2)N(C)C)NC(=O)C3=CC=C(C=C3)O
Outline: as §1

[3] = compound: CC1=CC=C(C=C1)SC2=C3C=C(SC3=CN=C2)C(=O)N
Outline: as §1

[4] = compound: CC1=NC(=CC=C1)C2=C(N=C(N2)C(C)(C)C)C3=CC4=NC=CN=C4C=C3
Outline: as §1

Nexturastat A = compound: CCCCN(Cc1ccc(C(=O)NO)cc1)C(=O)Nc1ccccc1 [Nexturastat A]
Outline: as §1

vemurafenib = compound: CCCS(=O)(=O)Nc1ccc(F)c(C(=O)c2c[nH]c3ncc(-c4ccc(Cl)cc4)cc23)c1F [vemurafenib]
Outline: as §1

[5] = compound: CCCS(=O)(=O)Nc1ccc(F)c(C(=O)c2c[nH]c3ncc(Cl)cc23)c1F
Outline: as §1

[6] = compound: CCCc1cc(C)[nH]c(=O)c1CNC(=O)c1cc(-c2ccnc(N3CCN(C)CC3)c2)cc2c1cnn2C(C)C
Outline: as §1

givinostat = compound: CCN(CC)Cc1ccc2cc(COC(=O)Nc3ccc(C(=O)NO)cc3)ccc2c1 [givinostat]
Outline: as §1

barasertib = compound: CCN(CCCOc1ccc2c(Nc3cc(CC(=O)Nc4cccc(F)c4)[nH]n3)ncnc2c1)CCOP(=O)(O)O [barasertib]
Outline: as §1

Measured: log2 fold change

TARS2 (UniProt Q9BW92)
Chain of UniProt Q9BW92 (Q9BW92 whole entry, looked up): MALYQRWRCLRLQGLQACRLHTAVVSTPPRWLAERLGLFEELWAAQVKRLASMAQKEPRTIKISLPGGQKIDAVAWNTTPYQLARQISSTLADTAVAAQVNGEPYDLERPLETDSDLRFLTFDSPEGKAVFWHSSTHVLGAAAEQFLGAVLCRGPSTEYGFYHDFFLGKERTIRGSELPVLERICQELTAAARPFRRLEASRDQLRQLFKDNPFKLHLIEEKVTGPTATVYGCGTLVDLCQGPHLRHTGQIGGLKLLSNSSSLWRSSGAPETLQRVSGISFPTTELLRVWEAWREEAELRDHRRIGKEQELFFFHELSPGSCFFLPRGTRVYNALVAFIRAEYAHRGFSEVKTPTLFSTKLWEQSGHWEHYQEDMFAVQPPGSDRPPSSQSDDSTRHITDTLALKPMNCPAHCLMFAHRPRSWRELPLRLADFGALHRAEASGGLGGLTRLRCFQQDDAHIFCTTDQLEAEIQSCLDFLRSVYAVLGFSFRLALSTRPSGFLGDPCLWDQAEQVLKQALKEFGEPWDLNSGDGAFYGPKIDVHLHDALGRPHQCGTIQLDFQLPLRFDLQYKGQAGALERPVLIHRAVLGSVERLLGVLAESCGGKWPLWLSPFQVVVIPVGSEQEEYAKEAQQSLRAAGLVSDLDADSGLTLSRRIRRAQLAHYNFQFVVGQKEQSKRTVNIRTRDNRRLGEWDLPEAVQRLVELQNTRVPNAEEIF
active: givinostat -0.245
inactive: [1] -0.027 | [2] 0.022 | [3] 0.021 | [4] 0.078 | Nexturastat A -0.201 | vemurafenib 0.008 | [5] 0.027 | [6] -0.013 | barasertib 0.028

STK4 (UniProt Q13043)
inactive: [1] -0.065 | [2] 0.018 | [3] -0.022 | [4] 0.007 | Nexturastat A 0.004 | vemurafenib -0.024 | [5] -0.014 | [6] 0.005 | givinostat -0.006 | barasertib 0.032

STK39 (UniProt Q9UEW8)
inactive: [1] -0.049 | [2] 0.006 | [3] -0.016 | [4] 0.033 | Nexturastat A 0.018 | vemurafenib 0.015 | [5] 0.032 | [6] 0.053 | givinostat 0.033 | barasertib 0.033

TK1 (UniProt K7ERV3)
inactive: [1] -0.185 | [2] -0.055 | [3] -0.273 | Nexturastat A -0.178 | vemurafenib -0.077 | [5] -0.009 | [6] -0.149 | barasertib 0.088

STRN (UniProt O43815)
Chain of UniProt O43815 (O43815 whole entry, looked up): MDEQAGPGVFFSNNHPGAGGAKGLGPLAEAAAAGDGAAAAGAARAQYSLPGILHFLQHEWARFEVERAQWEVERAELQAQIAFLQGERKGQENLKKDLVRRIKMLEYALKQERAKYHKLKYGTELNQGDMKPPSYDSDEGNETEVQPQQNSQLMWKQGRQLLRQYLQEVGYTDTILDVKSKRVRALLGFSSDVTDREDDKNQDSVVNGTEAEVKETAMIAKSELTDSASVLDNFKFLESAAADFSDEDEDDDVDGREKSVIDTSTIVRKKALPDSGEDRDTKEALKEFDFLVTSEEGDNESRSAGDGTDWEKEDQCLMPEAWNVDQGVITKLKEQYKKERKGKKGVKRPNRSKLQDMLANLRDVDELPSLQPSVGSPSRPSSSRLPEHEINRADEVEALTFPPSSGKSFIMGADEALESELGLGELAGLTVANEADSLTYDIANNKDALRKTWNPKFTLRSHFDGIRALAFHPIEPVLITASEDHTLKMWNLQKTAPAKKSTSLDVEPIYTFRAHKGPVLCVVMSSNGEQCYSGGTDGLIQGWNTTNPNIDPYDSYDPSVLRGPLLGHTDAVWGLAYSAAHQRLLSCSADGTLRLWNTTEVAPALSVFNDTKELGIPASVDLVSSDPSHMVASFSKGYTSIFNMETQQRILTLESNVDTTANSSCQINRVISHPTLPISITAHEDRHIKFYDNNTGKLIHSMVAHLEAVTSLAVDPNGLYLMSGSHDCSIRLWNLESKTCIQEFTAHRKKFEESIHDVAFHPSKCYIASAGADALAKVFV
inactive: [1] -0.019 | [2] -0.046 | [3] 0.019 | [4] -0.024 | Nexturastat A 0.001 | vemurafenib 0.073 | [5] 0.035 | [6] -0.038 | givinostat 0.002 | barasertib 0.045

TIMM10B (UniProt Q9Y5J6)
inactive: [1] -0.053 | [2] -0.075 | [3] 0.018 | Nexturastat A -0.05 | vemurafenib 0.073 | [5] -0.077 | [6] -0.057 | givinostat 0.061 | barasertib 0.067

SSBP4 (UniProt Q9BWG4)
Chain of UniProt Q9BWG4 (Q9BWG4 whole entry, looked up): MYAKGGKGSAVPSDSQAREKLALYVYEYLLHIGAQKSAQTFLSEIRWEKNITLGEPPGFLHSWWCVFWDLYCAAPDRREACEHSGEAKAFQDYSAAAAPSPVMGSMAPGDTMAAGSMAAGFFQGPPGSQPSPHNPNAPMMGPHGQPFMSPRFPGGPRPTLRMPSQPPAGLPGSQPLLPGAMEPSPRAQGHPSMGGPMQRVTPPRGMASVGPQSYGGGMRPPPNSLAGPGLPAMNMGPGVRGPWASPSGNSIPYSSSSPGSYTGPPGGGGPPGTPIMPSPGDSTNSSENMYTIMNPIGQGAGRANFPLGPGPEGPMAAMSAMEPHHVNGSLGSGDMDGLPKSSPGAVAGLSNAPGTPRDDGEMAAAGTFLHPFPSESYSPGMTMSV
inactive: [1] 0.056 | [2] -0.017 | [3] -0.133 | [4] 0.003 | [5] 0.021 | [6] -0.036 | givinostat -0.042 | barasertib 0.053

SLC35F6 (UniProt Q8N357)
inactive: [1] -0.041 | [2] -0.166 | [3] 0.001 | Nexturastat A -0.065 | vemurafenib -0.168 | [5] -0.055 | [6] -0.066 | givinostat 0.129 | barasertib 0.045

TM7SF3 (UniProt Q9NS93)
inactive: [1] -0.033 | [2] -0.054 | [3] 0.005 | [4] 0.017 | [5] -0.019 | [6] -0.027 | givinostat 0.06 | barasertib 0.045

SOX5 (UniProt P35711)
inactive: [1] -0.125 | [2] 0.004 | [3] -0.144 | [4] 0.02 | vemurafenib -0.05 | [5] -0.063 | [6] 0.042 | givinostat 0.013 | barasertib -0.119

TACC2 (UniProt O95359)
inactive: [1] -0.015 | [2] -0.058 | [3] 0.16 | vemurafenib 0.032 | [5] -0.054 | [6] -0.085 | barasertib 0.012
active: givinostat -0.284

TMBIM1 (UniProt Q969X1)
Chain of UniProt Q969X1 (Q969X1 whole entry, looked up): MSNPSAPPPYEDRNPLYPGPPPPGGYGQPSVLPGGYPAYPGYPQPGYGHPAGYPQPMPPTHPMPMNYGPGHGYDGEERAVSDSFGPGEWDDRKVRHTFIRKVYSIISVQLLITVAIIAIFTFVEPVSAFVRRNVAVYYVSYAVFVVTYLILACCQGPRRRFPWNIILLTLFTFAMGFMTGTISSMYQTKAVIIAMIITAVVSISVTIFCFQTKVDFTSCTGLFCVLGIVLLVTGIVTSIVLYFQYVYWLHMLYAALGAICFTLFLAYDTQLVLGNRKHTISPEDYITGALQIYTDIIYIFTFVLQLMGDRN
inactive: [1] 0.113 | [2] -0.055 | [3] 0.09 | Nexturastat A -0.02 | vemurafenib -0.132 | [5] 0.185 | [6] -0.134 | givinostat 0.004 | barasertib -0.057

SMAP (UniProt O00193)
Chain of UniProt O00193 (O00193 whole entry, looked up): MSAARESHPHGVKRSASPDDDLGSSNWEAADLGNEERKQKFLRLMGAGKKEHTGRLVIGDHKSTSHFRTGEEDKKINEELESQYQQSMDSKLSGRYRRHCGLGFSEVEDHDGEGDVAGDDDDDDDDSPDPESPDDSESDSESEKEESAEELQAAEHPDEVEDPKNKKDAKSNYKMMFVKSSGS
inactive: [1] -0.018 | [2] -0.002 | [3] -0.03 | [4] 0.062 | Nexturastat A -0.059 | vemurafenib -0.006 | [5] 0.001 | [6] -0.107 | givinostat -0.02 | barasertib 0.008

SLC29A3 (UniProt Q9BZD2)
inactive: [1] 0.005 | [2] -0.023 | [3] 0.089 | [4] 0 | Nexturastat A 0.124 | vemurafenib -0.097 | [5] -0.128 | [6] 0.017 | givinostat 0.005 | barasertib -0.016

SLC7A6 (UniProt Q92536)
Chain of UniProt Q92536 (Q92536 whole entry, looked up): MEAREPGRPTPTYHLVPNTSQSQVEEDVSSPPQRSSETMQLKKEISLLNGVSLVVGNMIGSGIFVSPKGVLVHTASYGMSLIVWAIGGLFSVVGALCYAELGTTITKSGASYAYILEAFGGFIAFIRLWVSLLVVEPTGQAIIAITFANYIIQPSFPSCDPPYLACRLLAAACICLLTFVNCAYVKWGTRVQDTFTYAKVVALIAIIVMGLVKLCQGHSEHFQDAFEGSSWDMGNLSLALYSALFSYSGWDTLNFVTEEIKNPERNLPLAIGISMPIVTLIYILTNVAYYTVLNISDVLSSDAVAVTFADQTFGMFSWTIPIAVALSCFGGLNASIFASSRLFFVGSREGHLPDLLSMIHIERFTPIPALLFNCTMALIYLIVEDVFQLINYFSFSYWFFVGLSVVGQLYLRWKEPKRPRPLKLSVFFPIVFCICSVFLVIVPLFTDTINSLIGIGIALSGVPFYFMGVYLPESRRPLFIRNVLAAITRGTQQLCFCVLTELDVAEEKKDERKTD
inactive: [1] 0.021 | [2] 0.027 | [3] 0.023 | [4] 0.017 | Nexturastat A 0.05 | vemurafenib 0.03 | [5] -0.046 | [6] -0.005 | givinostat 0.012 | barasertib 0.036

SORT1 (UniProt Q99523)
inactive: [1] -0.042 | [2] 0.013 | [3] -0.006 | [4] -0.012 | Nexturastat A -0.038 | vemurafenib -0.003 | [5] -0.008 | [6] -0.072 | givinostat -0.003 | barasertib 0.015

SRXN1 (UniProt Q9BYN0)
Chain of UniProt Q9BYN0 (Q9BYN0 whole entry, looked up): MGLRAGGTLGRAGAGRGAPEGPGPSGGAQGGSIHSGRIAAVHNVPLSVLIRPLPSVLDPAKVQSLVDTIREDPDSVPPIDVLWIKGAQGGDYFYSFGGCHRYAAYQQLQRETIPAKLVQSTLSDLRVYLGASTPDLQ
inactive: [1] -0.149 | [2] 0.01 | [3] 0.04 | [4] 0.089 | Nexturastat A -0.036 | vemurafenib 0.142 | [5] 0.017 | [6] -0.027 | barasertib 0.012

TGFBR1 isoform 2 (UniProt P36897)
inactive: [1] -0.112 | [2] 0.023 | [3] -0.058 | Nexturastat A 0.038 | vemurafenib 0.044 | [5] 0.028 | [6] -0.062 | givinostat 0.07 | barasertib -0.028

SSX2 (UniProt Q16385)
active: Nexturastat A -0.254
inactive: [1] 0.021 | [2] -0.013 | [3] 0.011 | [4] 0.073 | vemurafenib 0.046 | [5] 0.035 | [6] -0.016 | givinostat -0.099 | barasertib 0.018

STARD9 (UniProt Q9P2P6)
inactive: [1] -0.29 | [2] 0.01 | [3] -0.07 | [4] -0.048 | Nexturastat A 0.144 | vemurafenib -0.161 | [5] 0.029 | [6] -0.035 | givinostat -0.046 | barasertib -0.017

SSRP1 (UniProt Q08945)
Chain of UniProt Q08945 (Q08945 whole entry, looked up): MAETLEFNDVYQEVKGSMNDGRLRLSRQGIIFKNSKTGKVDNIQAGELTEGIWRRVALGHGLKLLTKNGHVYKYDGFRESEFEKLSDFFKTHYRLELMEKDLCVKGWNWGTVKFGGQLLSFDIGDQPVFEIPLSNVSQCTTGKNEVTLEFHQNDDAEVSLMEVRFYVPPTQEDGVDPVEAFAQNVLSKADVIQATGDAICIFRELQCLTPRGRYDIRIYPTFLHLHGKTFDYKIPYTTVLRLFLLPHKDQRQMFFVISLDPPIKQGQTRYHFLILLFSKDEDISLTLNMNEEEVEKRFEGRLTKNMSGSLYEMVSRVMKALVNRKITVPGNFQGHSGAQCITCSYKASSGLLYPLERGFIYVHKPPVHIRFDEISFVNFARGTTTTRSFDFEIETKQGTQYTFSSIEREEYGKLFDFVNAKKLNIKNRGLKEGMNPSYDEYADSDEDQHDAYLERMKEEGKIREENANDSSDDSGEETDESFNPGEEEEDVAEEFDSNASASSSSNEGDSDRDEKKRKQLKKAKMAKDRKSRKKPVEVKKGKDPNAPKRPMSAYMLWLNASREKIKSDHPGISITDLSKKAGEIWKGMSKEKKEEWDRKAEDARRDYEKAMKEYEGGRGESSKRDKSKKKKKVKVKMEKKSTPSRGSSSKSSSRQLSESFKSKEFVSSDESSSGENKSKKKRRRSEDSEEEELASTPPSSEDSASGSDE
inactive: [1] -0.072 | [2] -0.049 | [3] 0.018 | [4] 0.091 | Nexturastat A -0.069 | vemurafenib 0.051 | [5] 0.062 | [6] 0.015 | givinostat 0.033 | barasertib 0.059

SLC39A11 (UniProt Q8N1S5)
inactive: [1] 0.046 | [2] 0.372 | [3] -0.057 | [4] 0.045 | vemurafenib 0.055 | [5] -0.026 | [6] -0.009 | givinostat 0.074 | barasertib -0.002

TERF2IP (UniProt Q9NYB0)
inactive: [1] -0.023 | [2] -0.012 | [3] 0.02 | [4] 0.013 | Nexturastat A 0.057 | vemurafenib 0.184 | [5] 0.001 | [6] -0.017 | givinostat -0.009 | barasertib 0.021

SRSF10 (UniProt O75494)
inactive: [1] -0.046 | [2] 0.029 | [3] -0.076 | [4] -0.134 | Nexturastat A 0.227 | vemurafenib -0.027 | [5] -0.027 | [6] 0.083 | givinostat 0.017 | barasertib -0.045

TLK1 (UniProt Q9UKI8)
inactive: [1] 0.062 | [2] -0.009 | [3] 0.018 | [4] 0.011 | Nexturastat A 0.012 | vemurafenib 0.008 | [5] 0.019 | [6] -0.053 | givinostat 0.078 | barasertib 0.079

TIPRL (UniProt O75663)
Chain of UniProt O75663 (O75663 whole entry, looked up): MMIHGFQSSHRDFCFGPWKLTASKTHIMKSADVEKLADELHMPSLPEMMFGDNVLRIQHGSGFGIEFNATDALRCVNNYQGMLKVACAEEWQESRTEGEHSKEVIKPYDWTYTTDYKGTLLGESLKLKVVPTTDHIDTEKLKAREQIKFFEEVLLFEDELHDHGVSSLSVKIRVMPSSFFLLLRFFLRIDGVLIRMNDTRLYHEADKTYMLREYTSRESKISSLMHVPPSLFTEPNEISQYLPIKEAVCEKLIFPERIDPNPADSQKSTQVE
inactive: [1] 0.011 | [2] -0.017 | [3] 0.007 | [4] 0.013 | Nexturastat A -0.05 | vemurafenib 0.022 | [5] 0.046 | [6] 0.02 | givinostat 0.032 | barasertib -0.007

SMIM20 isoform 2 (UniProt Q8N5G0)
Chain of UniProt Q8N5G0 (Q8N5G0 whole entry, looked up): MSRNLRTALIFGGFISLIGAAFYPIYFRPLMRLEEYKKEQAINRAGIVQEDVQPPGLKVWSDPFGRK
inactive: [1] 0.01 | [2] 0.008 | [3] -0.052 | Nexturastat A 0.006 | vemurafenib 0.148 | [5] -0.059 | [6] -0.024 | givinostat -0.102 | barasertib -0.026

SRFBP1 (UniProt Q8NEF9)
Chain of UniProt Q8NEF9 (Q8NEF9 whole entry, looked up): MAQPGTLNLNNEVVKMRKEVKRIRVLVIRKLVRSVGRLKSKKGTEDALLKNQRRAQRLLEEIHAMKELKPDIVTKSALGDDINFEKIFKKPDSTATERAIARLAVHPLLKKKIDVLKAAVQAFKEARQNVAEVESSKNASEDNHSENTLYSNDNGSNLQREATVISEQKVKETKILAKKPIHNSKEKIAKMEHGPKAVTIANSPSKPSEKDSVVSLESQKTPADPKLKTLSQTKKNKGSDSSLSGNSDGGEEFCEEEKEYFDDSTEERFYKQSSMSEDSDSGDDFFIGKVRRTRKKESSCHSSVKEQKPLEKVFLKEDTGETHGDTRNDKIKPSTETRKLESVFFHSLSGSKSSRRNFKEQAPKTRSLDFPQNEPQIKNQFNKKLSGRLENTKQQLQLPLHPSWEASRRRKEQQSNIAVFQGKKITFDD
inactive: [1] 0.008 | [2] -0.019 | [3] -0.127 | [4] -0.025 | Nexturastat A 0.111 | [5] -0.012 | [6] -0.012 | givinostat -0.061 | barasertib -0.045

SPG11 (UniProt Q96JI7)
inactive: [1] -0.384 | [2] 0.068 | [3] -0.063 | [4] -0.182 | Nexturastat A 0.359 | vemurafenib -0.415 | [5] -0.008 | [6] -1.21 | givinostat 0.023 | barasertib 0.029

TIMM10 (UniProt P62072)
inactive: [1] 0.031 | [2] -0.078 | [3] 0.018 | [4] 0.045 | Nexturastat A -0.124 | vemurafenib 0.058 | [5] -0.093 | [6] -0.049 | givinostat -0.05 | barasertib 0.022

STARD7 (UniProt Q9NQZ5)
Chain of UniProt Q9NQZ5 (Q9NQZ5 whole entry, looked up): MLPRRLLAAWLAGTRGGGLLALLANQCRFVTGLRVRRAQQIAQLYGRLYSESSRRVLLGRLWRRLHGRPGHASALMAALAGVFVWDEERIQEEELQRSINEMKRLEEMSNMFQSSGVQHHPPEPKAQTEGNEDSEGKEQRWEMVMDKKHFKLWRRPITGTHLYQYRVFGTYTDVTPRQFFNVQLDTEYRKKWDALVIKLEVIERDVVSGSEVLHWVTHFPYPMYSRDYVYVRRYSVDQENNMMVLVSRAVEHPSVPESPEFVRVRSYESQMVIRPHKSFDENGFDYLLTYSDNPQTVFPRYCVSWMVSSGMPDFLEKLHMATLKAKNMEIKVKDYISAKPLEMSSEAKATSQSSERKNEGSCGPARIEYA
inactive: [1] 0.061 | [2] 0.015 | [3] 0.004 | [4] -0.01 | Nexturastat A -0.053 | vemurafenib 0 | [5] -0.033 | [6] 0.024 | givinostat -0.029 | barasertib -0.008
